Values without a mark were called inactive. Inconclusive results are not listed. Where a structure was tested more than once in an assay, its records may differ in their call. Active and inactive are the calls of the source. Unless noted, calls follow the shape of the dose curve; as a rule, active = well fitted curve in the direction sought with a large enough effect; inconclusive = small, poorly fitted or top-dose-only effect, or another doubt; inactive = no such curve, though single readings can be large; an effect the other way counts as inactive or inconclusive.

Experimental findings from PubChem BioAssay (NCATS) are described below.

Test [1] can be described thus: qHTS Assay for Identification of Small Molecule Agonists for Hypoxia Response Element Signaling Pathway (AID 914; active = well fitted activation curve with a large enough effect in the signal ratio, with a control signal flat, not every such curve was filed as active; the % refers to the signal ratio; also: % of control where 0% means no effect). To be noted: ME-180 HRE-bla reporter, beta-lactamase ratio, CoCl2, 17 h; active compounds read high. In outline:
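Compounds in a titration series were added to ME-180 reporter cells alongside an EC50 level of CoCl2. After 17 hours, beta-lactamase activity was read as the 460nm/530nm emission ratio of CCF4, giving AC50 values.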
(In general: Quantitative high-throughput screening tests each substance at several concentrations.)

The target of test [2] is Cytochrome P450 3A4 (Homo sapiens) (UniProt P08684). Description: qHTS Assay for Inhibitors and Substrates of Cytochrome P450 3A4 (AID 884). Also: nearly all actives have a fitted effect of over 50% in size. Also: potency is read from the fitted curve at half-maximal effect. The method in brief: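 20 nM human CYP3A4 with 25 uM Luciferin-PPXE (at KM) in 200 mM KPO4, preincubated 10 min with compound; NADPH regeneration started a 60 min RT reaction. Luciferin detected by luminescence, normalized to 57 uM ketoconazole as full inhibition.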
Cytochrome P450 3A4 (Homo sapiens), sequence (P08684 whole entry, looked up): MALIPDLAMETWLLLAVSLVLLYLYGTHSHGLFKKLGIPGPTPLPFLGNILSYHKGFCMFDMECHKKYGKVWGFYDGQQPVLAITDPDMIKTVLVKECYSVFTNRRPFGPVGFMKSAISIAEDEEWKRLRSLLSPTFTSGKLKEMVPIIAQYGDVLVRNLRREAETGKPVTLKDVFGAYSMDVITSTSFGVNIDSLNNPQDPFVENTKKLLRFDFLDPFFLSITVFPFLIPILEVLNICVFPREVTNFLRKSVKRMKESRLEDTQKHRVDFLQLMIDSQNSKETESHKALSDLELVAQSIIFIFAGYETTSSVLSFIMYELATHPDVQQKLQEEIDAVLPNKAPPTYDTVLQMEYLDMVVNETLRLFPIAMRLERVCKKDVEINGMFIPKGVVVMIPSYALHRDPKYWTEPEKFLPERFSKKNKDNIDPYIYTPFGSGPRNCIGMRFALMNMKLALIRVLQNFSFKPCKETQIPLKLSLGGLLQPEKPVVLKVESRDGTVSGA

Test [3] can be described thus: Confirmation and Secondary Assay for Modulators of Hemoglobin Beta Chain Splicing at IVS2 654 locus (AID 910).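 Also: HeLa cells stably carrying EGFP split by mutant beta-globin IVS2-654 intron; % of control where 0% means no effect.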 In outline: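 HeLa cells stably expressing EGFP interrupted by β-globin IVS2-654 intron, seeded overnight in Opti-MEM/2% FCS, then treated 2 days at 37 °C. Restored splicing read as total peak GFP intensity per well by laser scanning cytometry (488 nm excitation, 500–520 nm emission); 500 nM antisense PNA as control.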

A short description of test [4]: Confirmation and Secondary Assay for Modulators of Hemoglobin Beta Chain Splicing at IVS2 705 locus (AID 930).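 Also: HeLa cells stably expressing the EGFP-705 splicing reporter; series mostly up to about 46 µM; % of control where 0% means no effect.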 The method in brief: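 Assay measures total GFP intensity per well in HeLa EGFP-705 cells after 2 days with compound; mis-splicing normally truncates EGFP, so fluorescence indicates corrected splicing.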
Test [5] addresses Cytochrome P450 2C19 (Homo sapiens) (UniProt P33261). Description: qHTS Assay for Inhibitors and Substrates of Cytochrome P450 2C19 (AID 899). Also: nearly all actives have a fitted effect of over 60% in size. Also: potency is read from the fitted curve at half-maximal effect. In outline:
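5 nM human CYP2C19 with 10uM Luciferin-H EGE (at KM) in 50mM KPO4, compound preincubated 10 min at 37C, then NADPH regeneration for 60 min at 37C. Luciferin read by luminescence after detection reagent; normalized to 57uM ketoconazole as full inhibition.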

The target in test [6] is Cytochrome P450 2D6 (Homo sapiens) (UniProt P10635). Description: qHTS Assay for Inhibitors and Substrates of Cytochrome P450 2D6 (AID 891). Also: potency is read from the fitted curve at half-maximal effect; nearly all actives have a fitted effect of over 60% in size. In outline: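 Human CYP2D6 (5 nM) with 30 uM Luciferin-ME EGE (at Km) in 100 mM KPO4, compound preincubated 10 min, then NADPH regeneration system for 60 min at room temperature. Luciferin read by luminescence; normalized to 1.43 uM quinidine.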
Cytochrome P450 2D6 (Homo sapiens), sequence (P10635 whole entry, looked up): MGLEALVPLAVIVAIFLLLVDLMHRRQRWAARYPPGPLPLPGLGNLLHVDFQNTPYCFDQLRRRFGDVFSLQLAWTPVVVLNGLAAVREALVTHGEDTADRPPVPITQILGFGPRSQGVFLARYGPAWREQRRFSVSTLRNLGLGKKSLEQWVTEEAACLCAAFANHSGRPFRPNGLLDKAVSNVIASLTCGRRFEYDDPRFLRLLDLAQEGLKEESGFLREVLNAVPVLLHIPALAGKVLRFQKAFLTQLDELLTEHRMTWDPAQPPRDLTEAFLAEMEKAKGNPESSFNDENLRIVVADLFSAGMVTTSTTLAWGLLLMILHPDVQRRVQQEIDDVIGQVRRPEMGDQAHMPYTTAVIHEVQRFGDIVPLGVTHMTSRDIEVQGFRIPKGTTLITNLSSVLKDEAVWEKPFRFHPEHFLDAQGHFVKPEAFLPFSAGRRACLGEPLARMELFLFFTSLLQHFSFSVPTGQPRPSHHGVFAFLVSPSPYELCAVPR

Test [7] in a line: qHTS Assay for Identification of Small Molecule Antagonists for NFkB Signaling Pathway (AID 895; active = well fitted inhibition curve with a large enough effect in the signal ratio, with a control signal flat, not every such curve was filed as active; the % refers to the signal ratio; also: potency is read from the fitted curve at half-maximal effect). In outline: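 ME-180 NFkB-bla cells (beta-lactamase under NFkB response element), plated overnight, treated with compound then 10 pM TNF alpha (about EC50) for 5 hrs at 37 C. LiveBLAzer FRET read at 460/530 nm emission, 405 nm excitation.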
A short description of test [8]: qHTS Assay for Identification of Small Molecule Antagonists for Thrombopoietin (TPO) Signaling Pathway (AID 918). Also: potency is read from the fitted curve at half-maximal effect; nearly all actives have a fitted effect of over 60% in size. Conditions: TPO-dependent cell signaling reporter, antagonist mode. The method in brief:
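First, Ba/F3 reporter cells expressing human TPO receptor were held overnight without IL-3. Next, compound and 26 pM TPO were added. After 24 hrs incubation at 37 C, luciferase luminescence under the Glycoprotein IIb promoter was recorded.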

In test [9] the target is Muscarinic acetylcholine receptor M1 (Rattus norvegicus) (UniProt P08482). Briefly: qHTS Assay for Antagonists of Acetylcholine Muscarinic M1 Receptor: Measurement of IP-One Response (AID 944). Also: potency is read from the fitted curve at half-maximal effect; nearly all actives have a fitted effect of over 75% in size. In outline:
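Steps: plate transfected CHO-M1 cells overnight; add test compound, 10 min; add carbachol (200 nM, EC80) in stimulation buffer with LiCl; incubate 30 min; add labelled IP1 tracer and anti-IP1 antibody in lysis buffer; read HTRF after 10 min.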

In test [10] the target is Pyruvate kinase (Leishmania mexicana) (UniProt Q27686). Briefly: qHTS Validation Assay for Inhibitors of Leishmania Mexicana Pyruvate Kinase (AID 945).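 Also: 0% = DMSO only neutral control wells.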 The method in brief: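 Pyruvate kinase activity of E451W LmPYK (0.2 nM) was followed as ATP output after 1 h at room temperature with 0.5 mM PEP and 0.1 mM ADP, detected by PKLight luminescence.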
Pyruvate kinase (Leishmania mexicana), sequence (Q27686 2-499 E452W): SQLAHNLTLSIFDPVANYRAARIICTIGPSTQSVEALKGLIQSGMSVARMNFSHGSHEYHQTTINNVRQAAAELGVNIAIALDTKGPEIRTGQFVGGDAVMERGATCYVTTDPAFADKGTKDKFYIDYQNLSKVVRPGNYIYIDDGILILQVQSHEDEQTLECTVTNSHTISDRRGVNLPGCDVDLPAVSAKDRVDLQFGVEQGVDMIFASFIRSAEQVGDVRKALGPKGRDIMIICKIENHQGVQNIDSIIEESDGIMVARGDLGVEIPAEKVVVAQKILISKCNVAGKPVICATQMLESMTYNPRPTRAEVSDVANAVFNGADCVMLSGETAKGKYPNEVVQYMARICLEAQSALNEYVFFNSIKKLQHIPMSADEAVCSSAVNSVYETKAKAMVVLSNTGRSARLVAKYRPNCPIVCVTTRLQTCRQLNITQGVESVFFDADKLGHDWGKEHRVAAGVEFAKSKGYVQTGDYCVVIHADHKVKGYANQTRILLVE
The target of test [11] is Cytochrome P450 3A4 (Homo sapiens) (UniProt P08684). Description: qHTS Assay for Activators of Cytochrome P450 3A4 (AID 885). Also: nearly all actives have a fitted effect of over 65% in size. The method in brief:
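Steps: enzyme/substrate mix dispensed; compound added, 10 min RT; NADPH regeneration solution added, 60 min RT; luciferin detection buffer stops reaction; 20 min later luminescence measured.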

Test [12] concerns the target Muscarinic acetylcholine receptor M1 (Rattus norvegicus) (UniProt P08482). Briefly: qHTS Assay for Antagonists of Acetylcholine Muscarinic M1 Receptor: Kinetic Measurement of Intracellular Calcium Response (AID 943). Also: nearly all actives have a fitted effect of over 75% in size. Also: potency is read from the fitted curve at half-maximal effect. In outline: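 Intracellular calcium flux, recorded with Fluo-4 in a kinetic plate reader, served as signal; the response to carbachol at EC80 (100 nM final) was taken as maximal over minimal fluorescence after a 10 min compound pre-incubation in rat M1-CHO cells.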

The target in test [13] is Guanine nucleotide-binding protein G(i) subunit alpha-1 (Homo sapiens) (UniProt P63096). Description: qHTS Assay for Inhibitors of RGS12 GoLoco Motif Activity (Green Fluorophore) (AID 879).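 Also: 0% = labeled peptide with Gαi1 and full inhibition = labeled peptide alone without protein; negative values mean loss of peptide binding seen as reduced polarization.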 In outline:
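Fluorescence polarization assay: 50 nM Gαi1 with 10 nM FITC-labeled RGS12 GoLoco peptide in 10 mM Tris pH 7.5, 150 mM NaCl, 0.1 mM GDP, 0.05% NP40, 10 min at room temperature with compound.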

Test [14] in a line: MultiTox-Fluor Cytotoxicity Assay - LYMP1-001 - Dead Cells (AID 946).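 Also: potency is read from the fitted curve at half-maximal effect; cells exposed to compound for 16 h.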 The method in brief: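 Seed 2500 LYMP1-001 cells/well, incubate 5 hr at 37 C; add compound, 16 hr at 37 C; add MultiTox-Fluor reagent, 60 min RT; read dead-cell fluorescence Ex/Em=485/520. Normalize to DMSO and 15 uM tetraoctylammonium bromide.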
For test [15], the target named is Cytochrome P450 2C9 (Homo sapiens) (UniProt P11712). Description: qHTS Assay for Inhibitors and Substrates of Cytochrome P450 2C9 (AID 883). Also: potency is read from the fitted curve at half-maximal effect; nearly all actives have a fitted effect of over 60% in size. In outline:
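Human CYP2C9 (10nM) with Luciferin-H at 100uM (its KM) in 25mM KPO4; compound preincubated 10 min at 37C, then NADPH regeneration for 60 min at 37C. Luciferin read by luminescence after detection reagent; normalized to 57uM sulphaphenazole as full inhibition.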

Cytochrome P450 2C19 (Homo sapiens), sequence (P33261 whole entry, looked up): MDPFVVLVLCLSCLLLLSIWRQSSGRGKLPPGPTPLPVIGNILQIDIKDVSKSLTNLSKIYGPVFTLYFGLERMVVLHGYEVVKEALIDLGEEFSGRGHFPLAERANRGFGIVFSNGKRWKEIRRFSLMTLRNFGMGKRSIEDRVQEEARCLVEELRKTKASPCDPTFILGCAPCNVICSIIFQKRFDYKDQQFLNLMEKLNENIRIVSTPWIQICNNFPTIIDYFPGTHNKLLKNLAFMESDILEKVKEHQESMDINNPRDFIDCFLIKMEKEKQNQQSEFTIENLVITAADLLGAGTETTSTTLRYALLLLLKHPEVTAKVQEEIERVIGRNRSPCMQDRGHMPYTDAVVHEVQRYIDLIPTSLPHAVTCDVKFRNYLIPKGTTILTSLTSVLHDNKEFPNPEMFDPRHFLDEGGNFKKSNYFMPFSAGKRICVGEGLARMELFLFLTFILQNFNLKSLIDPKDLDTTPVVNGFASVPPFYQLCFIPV
Muscarinic acetylcholine receptor M1 (Rattus norvegicus), sequence (P08482 whole entry, looked up): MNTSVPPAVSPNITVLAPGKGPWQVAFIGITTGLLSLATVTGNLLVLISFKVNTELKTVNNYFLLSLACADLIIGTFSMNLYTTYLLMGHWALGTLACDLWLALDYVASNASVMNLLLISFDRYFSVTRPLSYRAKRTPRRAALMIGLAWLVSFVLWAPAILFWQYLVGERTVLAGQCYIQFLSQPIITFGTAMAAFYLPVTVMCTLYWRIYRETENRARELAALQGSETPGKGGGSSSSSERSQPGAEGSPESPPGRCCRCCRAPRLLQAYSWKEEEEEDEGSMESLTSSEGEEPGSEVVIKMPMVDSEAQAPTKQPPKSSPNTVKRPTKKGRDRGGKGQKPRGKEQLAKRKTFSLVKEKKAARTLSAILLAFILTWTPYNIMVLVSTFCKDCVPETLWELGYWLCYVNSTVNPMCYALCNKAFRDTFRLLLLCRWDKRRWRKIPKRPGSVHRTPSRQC
Cytochrome P450 2C9 (Homo sapiens), sequence (P11712 whole entry, looked up): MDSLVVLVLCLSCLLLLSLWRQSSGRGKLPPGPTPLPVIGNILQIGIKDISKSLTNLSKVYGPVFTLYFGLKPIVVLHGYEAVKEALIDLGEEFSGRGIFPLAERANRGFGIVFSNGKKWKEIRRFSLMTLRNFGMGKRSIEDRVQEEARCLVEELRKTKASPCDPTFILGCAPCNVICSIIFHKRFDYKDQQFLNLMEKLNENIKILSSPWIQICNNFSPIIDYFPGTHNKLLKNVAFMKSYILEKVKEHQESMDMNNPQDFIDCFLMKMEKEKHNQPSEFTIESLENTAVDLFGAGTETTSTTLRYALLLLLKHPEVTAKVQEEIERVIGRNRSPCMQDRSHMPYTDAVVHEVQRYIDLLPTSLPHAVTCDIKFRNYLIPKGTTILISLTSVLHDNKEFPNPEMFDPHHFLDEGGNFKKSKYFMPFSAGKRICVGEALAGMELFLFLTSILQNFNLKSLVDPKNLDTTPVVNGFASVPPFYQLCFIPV
Guanine nucleotide-binding protein G(i) subunit alpha-1 (Homo sapiens), sequence (P63096 whole entry, looked up): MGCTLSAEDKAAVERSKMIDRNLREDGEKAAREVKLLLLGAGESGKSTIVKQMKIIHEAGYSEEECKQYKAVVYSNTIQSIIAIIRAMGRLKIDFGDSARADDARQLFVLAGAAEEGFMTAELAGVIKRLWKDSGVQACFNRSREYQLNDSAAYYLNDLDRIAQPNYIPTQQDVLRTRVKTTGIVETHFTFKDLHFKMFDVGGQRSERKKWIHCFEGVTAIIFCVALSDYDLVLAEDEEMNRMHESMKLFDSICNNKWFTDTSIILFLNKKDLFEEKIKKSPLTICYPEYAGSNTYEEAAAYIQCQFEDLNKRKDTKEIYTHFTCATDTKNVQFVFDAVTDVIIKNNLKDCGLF

Turning to `O=P1(NCCCl)OCCCN1CCCl` (stereo not given), the activation in [1] is -2.35%.

As to `CC(=O)Nc1cc([As](=O)(O)O)ccc1O`, the Potency result in test [2] was “inactive”. In addition, the outcome in [3] and in [4] was inactive.

Consider `COc1ccc(C(CN(C)C)C2(O)CCCCC2)cc1` (stereo not given), for which the Potency result in test [2] was “inactive”. Further, the call in test [3] and in test [4] was inactive.

Consider `CC(C)C(=O)Nc1ccc([N+](=O)[O-])c(C(F)(F)F)c1`, for which the Potency result in test [5] was “inactive”.

Regarding `Cc1c(OCC(F)(F)F)ccnc1CS(=O)c1nc2ccccc2[nH]1` (stereo not given), in test [6], the Potency was 31.6 µM (active).

As to `Cc1ccc(-c2nc3ccc(C)cn3c2CC(=O)N(C)C)cc1`, the call in test [3] and in test [4] was inactive.

In the case of `O=C(O)c1ccc2[nH]cc(CCCCN3CC=C(c4ccccc4)CC3)c2c1`, the Potency entry in test [2] was “inactive”.

For `CN1C[C@H](CNC(=O)OCc2ccccc2)C[C@@H]2c3cccc4c3c(cn4C)C[C@H]21`, the Potency result in test [7] was “inactive”. For the same compound, the results for the Potency in test [8] and in test [9] were 10 µM (active) and 15.8 µM (active), respectively. For the same compound, the compound was classed as inactive in [10].

As to `Cc1cc(SCc2sc(-c3ccc(C(F)(F)F)c(F)c3)nc2C)ccc1OCC(=O)O`, the Potency in [2] is 7.94 µM (active). Also, in test [11], the call was inactive.

With `CCC1C(=O)OCC1Cc1cncn1C` (stereo not given), in [11], the outcome was inactive.

Consider `CN(C)CCC=C1c2ccccc2CCc2ccccc21`, for which the Potency in [6] is 7.94 µM (active).

As for `CC[N+]1(C)CCCC(OC(=O)C(O)(c2ccccc2)c2ccccc2)C1` (stereo not given), in test [2], the Potency entry is “inactive”. In addition, the outcome in test [3] and in test [4] was inactive.

In the case of `CCC1(C2=NCCN2)Cc2ccccc2O1` (stereo not given), the Potency entry in test [2] was “inactive”. Also, the outcome in [3] and in [4] was inactive.

On to `CC(C)=CC1C(C(=O)OCc2cccc(Oc3ccccc3)c2)C1(C)C` (stereo not given), for which the Potency result in test [2] was “inactive”. Besides, the compound was classed as inactive in test [3] and in test [4].

Regarding `O=[N+]([O-])c1cc([As](=O)(O)O)ccc1O`, the Potency entry in test [2] and in [5] was “inactive” each time. Besides, the compound was called inactive in test [3] and in [4].

As for `O=c1c(O)c(-c2ccc(O)c(O)c2)oc2cc(O)cc(O)c12`, the Potency in test [7] was 5.62 µM (active). In [12], the Potency entry was “inactive”.

Turning to `Fc1ccc(C(OCCN2CCN(CCCc3ccccc3)CC2)c2ccc(F)cc2)cc1`, the compound was classed as inactive in test [13] and in [10]. The Potency in test [8] was 10 µM (active); in [12], 1.58 µM (active); in [9], 7.94 µM (active).

As to `CC(=O)Oc1ccccc1C(=O)Nc1ncc([N+](=O)[O-])s1`, the Potency in [14] is 39.8 µM (active).

With `CC(C)(C)NCC(O)c1cc(Cl)c(N)c(Cl)c1` (stereo not given), the result in test [11], in test [3] and in test [4] was inactive.

On to `NCCc1cc(O)c(O)cc1O`, for which, in test [2], the Potency result was “inactive”. Moreover, the outcome in test [3] and in test [4] was inactive.

Regarding `COc1cc2c(c(OC)c1OC)-c1ccc(OC)c(=O)cc1[C@@H](NC(C)=O)CC2`, the Potency in test [15] is 3.16 µM (active); in test [6], 0.794 µM (active).

For the compound `COc1ccc(Cc2nccc3cc(OC)c(OC)cc23)cc1OC`, the Potency is 12.6 µM (active) in test [15], 12.6 µM (active) in test [6], 5.01 µM (active) in [5] and 12.6 µM (active) in test [8]. In addition, the result in test [11], in [3] and in [4] was inactive.

In the case of `CCOC(=O)c1ncn2c1CN(C)C(=O)c1cc(F)ccc1-2`, the Potency in test [5] was 1.58 µM (active).

In the case of `CC(C)CC(N(C)C)C1(c2ccc(Cl)cc2)CCC1` (stereo not given), the result in test [11], in test [3] and in test [4] was inactive.

`CC(C)=CCOc1c2occc2cc2ccc(=O)oc12`: the call in test [3] and in test [4] was inactive.

For `CC(CCc1ccccc1)NC(C)C(O)c1ccc(O)cc1` (stereo not given), the Potency result in test [2] was “inactive”. The compound was called inactive in [3] and in test [4].
